# The whole screen tested about 65,000 compounds, of which about 2,100 (3.2%) showed an effect of 50% or more. The median lay at about -52%. The list comes from a sample in which strong results are over-represented; it also holds similar structures and randomly drawn compounds.
# System: Plasmodium falciparum
# Assay: Screen against P. falciparum Asexual Blood Stage (ABS), at 5uM
# Format: functional, Dd2
# Conditions: tested at 5 uM
row,Structure (SMILES),INHIBITION [%]
1,COCCN1CCCC12CCCN(c1ncccn1)C2 (stereo unspecified),-47.3
2,Cc1cccc(N2CCC(NC(C)c3cccs3)CC2)n1 (stereo unspecified),-22.7
3,CC(Cn1cncn1)NCCN1CCc2ccccc21 (stereo unspecified),-71.4
4,CC(C)c1n[nH]c(C(=O)Nc2ccccn2)c1Br,84.6
5,COc1ccc(NC(=O)CCN2CC=C(c3cnn(C)c3)CC2)c(C)c1,-33.1
6,CNC(=O)[C@@H]1C[C@H]2CN(Cc3c(C)noc3C)C[C@H]2N1C(C)C,-39.8
7,CNc1nc(C(=O)N2C[C@@H]3CCN(C)[C@@H]3C2)cs1,-94.9
8,O=C(N1CCOCC1)N1CCCC2(CCCNC2)C1 (stereo unspecified),-45.8
9,O=C1NCc2ccccc2CC12CCN(Cc1ccncc1Cl)C2 (stereo unspecified),-32
10,O=C(c1cccnc1-n1cncn1)N1CCC(Nc2ccccc2)CC1,-86.3
11,O=C(Nc1cccnc1)[C@H]1C[C@H]2OCC[C@H]2N(CC2CC2)C1,-67.1
12,Cc1cnc(N2C[C@H]3CCN(CC4CC4)C[C@@H]3C2)nc1,40.6
13,CN(C)CCN1CCN(Cc2cccs2)Cc2cccnc21,77.1
14,Cc1noc(C)c1CN1CCO[C@H]2CN(Cc3nccn3C)C[C@H]21,-35.4
15,COc1cccc(-c2nc(CNCCCn3cccn3)cs2)c1,76.3
16,COc1cc(CNCC(O)c2cccc(F)c2)cc2c1OCO2 (stereo unspecified),92.4
17,Cc1[nH]c2c(C)cccc2c1CC(=O)N(C)CCN(C)C,46.3
18,CCC(=O)N1CCN(Cc2cnc(C)nc2)[C@H]2CS(=O)(=O)C[C@H]21,-106
19,Cc1ccccc1CC(=O)N1CCN(C2CCOC2=O)CC1 (stereo unspecified),-126
20,CCN1CCN(c2ccc(F)cc2C(C)NCc2ccccn2)CC1 (stereo unspecified),85.6
21,CCN1CC2(CC1=O)CN(Cc1ccccn1)CCN(C(C)=O)C2 (stereo unspecified),-40.2
22,Cc1nc(-c2cccc(N3CCC(N4CCCC4)CC3)c2)cs1,71.6
23,CN(C)CCn1nc(C2CCN(Cc3ccccc3)C2)c2cccnc21 (stereo unspecified),71.9
24,CNC(=O)[C@H]1C[C@@H]2CCN(Cc3ccncc3)C[C@H]2O1,-70.6
25,CN(C)c1nccc(N(C)C2CCN(CC3CCOC3)CC2)n1 (stereo unspecified),-4.08
26,Cc1ccc(Cl)cc1-n1nnnc1C1(N2CCCC2)CCCCC1,-125

row,Structure (SMILES),INHIBITION [%]
1,c1ccc(CN2C[C@@H]3OCCN(c4ncccn4)[C@@H]3C2)nc1,-56.2
2,CC(Cn1ccnc1)NCc1n[nH]c2c1CCC2 (stereo unspecified),-33
3,Cc1cnc(N2CCC[C@@H]3CN(CC(=O)N(C)C)C[C@@H]32)nc1,-22.5
4,CCOC(=O)C1(Cc2ccccc2)CCCN(Cc2nccn2CC)C1 (stereo unspecified),71.1
5,c1cncc(OC[C@]23COC[C@H]2CN(Cc2cccs2)C3)c1,-51.7
6,CC(Cn1cncn1)NCc1ccc2nonc2c1 (stereo unspecified),-92.4
7,CC(C)(C)C(=O)N1C[C@H](c2ccsc2)[C@H]2CN(C3CCCCC3)CC[C@H]21,77.3
8,CCCN(C)CC1CCN(c2ccc(Br)c(C)n2)C1 (stereo unspecified),73.7
9,COCCn1ccc2c(C(=O)NC3CN4CCC3CC4)cccc21 (stereo unspecified),-19.8
10,CN(Cc1ccccc1-n1cccn1)C[C@@H]1CCCN2CCCC[C@H]12,76
11,COc1ccc(CN2C[C@@H]3OCCN(c4ncccn4)[C@@H]3C2)cc1,-2.3
12,Cc1cccc(CN2CCN3C[C@H](Oc4cncnc4)C[C@H]3C2)n1,-87
13,Cc1cc(CN2C[C@@H]3CN(C(=O)c4ccsc4)CCO[C@@H]3C2)no1,-12.1
14,COCc1cn(C[C@H]2CC3CCN2C[C@@H]3C(=O)Nc2ccccc2)nn1 (stereo partly specified),-106
15,Cc1cc(-c2ccc(C(C)N3CCCCC3)cc2)cnc1N (stereo unspecified),91
16,CN1CCc2c(CNC(=O)c3nccn3C)cncc2C1,-77.8
17,CCOc1cccc(C(C)NCc2ccc(OC)c(OC)c2OC)c1 (stereo unspecified),77.6
18,Cc1cc(CC(=O)N2CCN(C)[C@@H]3CS(=O)(=O)C[C@@H]32)ccc1F,-54.5
19,O=C(Nc1cccnc1)[C@H]1CN(Cc2ccco2)C[C@H]2OCC[C@@H]12,-115
20,Cc1ccc(CNC2CC3(CCN(CCO)CC3)c3ccccc32)s1 (stereo unspecified),85.4
21,Cc1n[nH]c2c1C(c1cccnc1)SCC(=O)N2 (stereo unspecified),-32.5
22,COc1ccc(CN(Cc2ccccn2)Cc2cncn2C)cc1,70.1
23,Cc1cccc(CN2CC[C@@H]3[C@@H]2CCN3C(=O)c2cc(C)on2)n1,-95.7
24,CN(c1ncnc2ccccc12)C1CCCN(c2cccnn2)C1 (stereo unspecified),74.4
25,O=C(c1cn(Cc2ccccc2)c2ncccc12)N1CCOCC1,-68.2
26,N#CC1(c2ccccc2)CCN(C(=O)C2CCCN(C(N)=O)C2)CC1 (stereo unspecified),-142

row,Structure (SMILES),INHIBITION [%]
1,CS(=O)(=O)Cc1nc(CN2CC=C(c3ccccc3)CC2)cs1,-50.8
2,COCCN1C[C@H]2[C@@H](C1)N(C(=O)COc1ccccc1)CC[C@H]2OC,-98.8
3,CC(C)NC(=O)[C@H]1C[C@@H]2[C@@H](C1)OCCN2Cc1ccccn1,-84.2
4,CC(C)NC1CC2(CCNCC2)c2cc(F)ccc21 (stereo unspecified),11.4
5,CC(C)C(NC(=O)c1ccccc1)C(=O)N1CCC2(CC1)OCCO2 (stereo unspecified),-37.3
6,CN(C)[C@@H]1CN(Cc2cccnc2)C[C@H]1c1cn(C)c2ccccc12,71.9
7,CC[C@H]1CN2CC[C@H]1C[C@@H]2CNCc1ccc(OC(F)(F)F)cc1,85.7
8,Cc1ccc(C(=O)N2C[C@@H]3OCCN(C)[C@@H]3C2)cn1,-12.2
9,COc1ccc(NC(=O)Cn2nc(C)c(C(C)=O)c2C)cc1,89.7
10,COCCN1C[C@@H]2[C@@H](OC)CCN(C(=O)Cc3ccsc3)[C@@H]2C1,19.2
11,CCNC(=O)[C@@H]1CN(Cc2ccccc2)C[C@H]1C(=O)c1ccc(F)cc1,-30.5
12,CCOc1ccc2nc(CN3CCC(CN)C3)ccc2c1 (stereo unspecified),85.5
13,Cc1nc(-c2cc(Cl)c3c(c2)CC(CN)O3)c[nH]1 (stereo unspecified),83.7
14,c1ccc(CO[C@@H]2C[C@H]3CN(c4ncccn4)CCN3C2)nc1,-38.6
15,Cc1cccc(C)c1NC(=O)CNC(C)Cc1ccsc1 (stereo unspecified),29.6
16,O=C1CSC(c2ccc3c(c2)OCO3)c2cn[nH]c2N1 (stereo unspecified),-10.6
17,NCCn1nc(C2CCN(Cc3ccccc3)C2)c2nccnc21 (stereo unspecified),80.4
18,CC(=O)NC[C@H]1C[C@@H]2CCN1C[C@@H]2c1cc(-c2cccs2)nn1C,-50.5
19,Cc1noc(C)c1CN1CCO[C@H]2CN(CC3CC3)C[C@H]21,26.3
20,O=C(CC1[C@H]2CN(Cc3ccncc3)C[C@@H]12)N1CCCC1 (stereo partly specified),-109
21,Clc1ccc(-n2nnnc2C2(NCc3ccco3)CCCCC2)cc1,5.42
22,Cc1cccnc1[C@H](C)Nc1nc(-c2cccnc2)nc2c1CNC2,78
23,Cc1csc(CN2C[C@@H]3CN(C)CCO[C@@H]3C2)n1,-19.5
24,COCCN(C)C(C)Cc1ccccc1OC (stereo unspecified),23.6
25,Cc1cccnc1CCNC(=O)[C@@]12CNC[C@@H]1CN(S(C)(=O)=O)C2,-50.4
26,Cc1cccc(CN2CCC[C@@H]3CN(C(=O)c4ccco4)C[C@@H]32)n1,-73.5

row,Structure (SMILES),INHIBITION [%]
1,CCO[C@@H]1CC[C@H]2[C@H]1OCCN2CC1CCC1,-47.6
2,Cc1c(CC(=O)N2CCN(CC(F)(F)F)CC2)nnn1-c1ccccc1,-74
3,Cc1cccc(-c2ncc(CNC(C)Cc3ccncc3)cn2)c1 (stereo unspecified),-115
4,O=C(NCc1ccccn1)[C@H]1COC[C@H]2CN(C3CCCC3)C[C@H]21,-109
5,CC(O)c1cccc(Nc2nc(NCCO)c3ccccc3n2)c1 (stereo unspecified),89.4
6,CN(Cc1cncnc1)[C@H]1CN(Cc2ccco2)[C@@H]2CCCO[C@@H]21,-96.6
7,O=C(c1ccncc1F)N1C[C@@H]2OCCN(CC3CC3)[C@@H]2C1,-66.6
8,c1[nH]c(CC2CCCC2)nc1CN1CCCC2(CCOC2)C1 (stereo unspecified),82.2
9,CN[C@@H](C)C(=O)N(Cc1cccc(C)c1)Cc1ccccc1OC,83.6
10,Cc1ccc(N2CCN(C)c3ncccc3C2)nn1,-27.9
11,Cc1ccc2c(n1)N(CC1CC1)CCN(S(=O)(=O)C1CC1)C2,-28.5
12,Cc1cccc(CN2CCOCC3(CCN(C4CCOCC4)C3)C2)c1 (stereo unspecified),78.6
13,O=C(c1cccc(-n2cnnn2)c1)N1CCC2(CC1)OCCO2,-24.5
14,CO[C@H]1CCN(Cc2cccc(C)n2)[C@@H]2CN(Cc3cccnc3)C[C@H]12,70.4
15,c1ccc(CN2CCC3(CC2)CC(Nc2nccs2)CO3)nc1 (stereo unspecified),75
16,CCCn1ccnc1CN1CCCC1c1ccccn1 (stereo unspecified),86.8
17,c1cc(CO[C@@H]2CC[C@H]3[C@H]2OCCN3Cc2ccoc2)ccn1,-169
18,CCc1cccc(NC(=O)CCN2CC=C(c3cnn(C)c3)CC2)c1,-33.3
19,Cc1n[nH]c2c1C(c1ccsc1)SCC(=O)N2 (stereo unspecified),-110
20,Cc1ccc(N2CCO[C@H]3CN(Cc4cccnc4)C[C@H]32)nn1,-18.3
21,Cc1ccc(-n2cnnn2)cc1NCC(=O)Nc1cc(F)ccc1F,72.3
22,CCN(CC)C(=O)c1ccc(NC(=O)CNc2ccc(F)cc2Cl)cc1,-91.8
23,Cc1ccc([C@]2(O)CC[C@H]3CN(Cc4cc(C)c(O)c(C)c4)C[C@H]32)nc1,74.6
